Source: PubChem (Broad Institute)
In the library only some 3.9% were active in any assay of this set; here they are far more common.
Glyco luc inh = increase of ERlucT glycosylation luciferase signal, primary screen, N-linked glycosylation inhibitor project, D54 ERlucT cells, luminescence, set 2; D54 ERlucT glycosylation luciferase reporter, 24 h; percent of 100 nM tunicamycin response; reporter increase, % at 12.5 µM; actives 0.23% (n = 360,000); AID 588692, 2011;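 active = mean luciferase reporter signal, scaled so untreated is 0 and the glycosylation-blocking control 100, at or above a set limit in every replicate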;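 also: luciferase carries N-glycosylation sites so blocking glycosylation raises the light; 0% = median of neutral control wells and 100% = median of 100 nM tunicamycin wells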
ALR inh = inhibitors of human ALR sulfhydryl oxidase, primary screen, biochemical, H2O2 detection, HRP-luminol luminescence, single point; FAD-linked sulfhydryl oxidase ALR (Homo sapiens), P55789; purified ALR, DTT oxidation; inhibition, % (test concentration not listed); actives 3.8% (n = 290,000);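 active = mean replicate inhibition above about 79%, with every replicate also reaching it, limit read from the data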
CDK5 inh = inhibitors of human CDK5/p35 kinase, primary screen, biochemical, single concentration | Cyclin-dependent kinase 5 (Homo sapiens) + Cyclin-dependent kinase 5 activator 1 (Homo … | Recombinant CDK5/p35, ADP-Glo luminescence, 60 min | inhibition, % at 10 µM | actives 0.01% (n = 330,000);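 active = highest replicate inhibition of at least 50% and at least 75% of replicates reaching 50%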;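 also: plate controls were DMSO neutral control for no effect and GW8510 at 10 µM for full effect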
Target sequence (Q00535 whole entry, looked up): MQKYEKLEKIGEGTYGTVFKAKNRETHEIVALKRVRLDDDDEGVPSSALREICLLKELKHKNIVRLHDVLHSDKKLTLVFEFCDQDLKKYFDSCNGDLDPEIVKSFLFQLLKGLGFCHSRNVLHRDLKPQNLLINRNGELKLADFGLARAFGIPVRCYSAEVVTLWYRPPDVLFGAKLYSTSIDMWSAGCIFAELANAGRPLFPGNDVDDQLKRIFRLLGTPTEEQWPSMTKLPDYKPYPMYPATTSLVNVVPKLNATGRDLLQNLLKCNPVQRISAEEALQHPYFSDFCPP
Target sequence (Q15078 whole entry, looked up): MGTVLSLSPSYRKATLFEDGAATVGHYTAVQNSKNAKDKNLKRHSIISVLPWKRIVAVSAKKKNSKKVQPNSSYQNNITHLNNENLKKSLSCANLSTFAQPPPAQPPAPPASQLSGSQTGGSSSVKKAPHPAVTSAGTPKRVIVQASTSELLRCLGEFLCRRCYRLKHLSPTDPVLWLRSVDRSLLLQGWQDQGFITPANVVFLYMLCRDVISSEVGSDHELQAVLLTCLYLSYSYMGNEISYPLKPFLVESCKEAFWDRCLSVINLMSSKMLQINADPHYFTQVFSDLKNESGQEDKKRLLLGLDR
SUMO Mot1 rescue = yeast Mot1-301 growth rescue at high temperature, primary screen, SUMOylation pathway inhibitor project, S. cerevisiae, ATP luminescence, 38.5C; S. cerevisiae Mot1-301 growth rescue; percent above DMSO median, 100 means doubled; growth rescue, % at 18.8 µM; actives 1% (n = 320,000); AID 2716, 2010;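 active = every valid replicate shows activation above 250% relative to neutral control wells; inactive = the rest, any valid replicate at or below 250%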;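 also: OY570 slx delta 5 strain wells were the positive control but not used for scaling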
Casp6 inh = human caspase-6 inhibitors, primary screen, biochemical, VEID-R110 fluorescence, single point, set 2; actives 0.53% (n = 350,000); inhibition, % at 12.5 µM; purified caspase-6, Z-VEID-R110 cleavage fluorescence; P55212;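 active = mean inhibition across replicates at least about 35%, with every replicate also reaching that limit, limit read from the data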;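 also: 0% = median of neutral control wells and 100% = no fluorescence left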
NSD2 inh = NSD2 histone methyltransferase inhibitors, primary screen, biochemical, AlphaScreen, single concentration, set 2; Histone-lysine N-methyltransferase NSD2 (Homo sapiens), O96028; NSD2 peptide methylation, 120 min; inhibition, % at 12.5 µM; actives 0.54% (n = 310,000); in the data active = inhibition above about 50%
The depositor's hits bear a star; . = not tested or not shown.

SMILES	Glyco luc inh	ALR inh	CDK5 inh	SUMO Mot1 rescue	Casp6 inh	NSD2 inh
O=c1[nH]c(S)c(/C=C2\C=Nc3ccccc32)s1	2.5	98.9*	.	-21.7	5.1	5.1
O=C(NC1CCCC1)C(c1cccnc1)N(C(=O)c1csnn1)C1CC1 (centres undefined)	1.2	3.3	-1.4	-8.7	.	-0.8
Cc1nnsc1C(=O)N1CCCC(Nc2ccc(C(C)C)cc2)C1 (centres undefined)	2.1	72.5	.	-5.3	-1.6	3.0
CCOc1cccc2cc(-c3csc(NC(=O)CCC(=O)NCCN4CCCCC4C)n3)c(=O)oc12 (centres undefined)	-8.1	99.3*	0.2	22.9	0.3	.
Cc1noc(C)c1S(=O)(=O)Nc1ccc2c(c1)C(=O)N([C@@H](C)CO)C[C@@H](C)[C@@H](CN(C)S(=O)(=O)c1ccc(F)cc1)OCCCC[C@H](C)O2	.	.	.	.	3.6	.
O=C(CCC(=O)Nc1ccc(F)cc1)N/N=C/c1ccc(F)cc1	0.2	-4.3	-0.6	135.8	-5.1	-1.3
O=C(C1CC1)N1CCN=C1SCc1ccccc1	-2.3	-0.7	-0.7	79.1	-3.8	.
C=CCNC(=O)c1onc(CSc2ccc(C)c(C)c2)c1C(=O)O	0.4	98.3*	-2.1	-1.4	-0.2	.
O=C(CSc1nc(NS(=O)(=O)c2ccccc2)cc(=O)[nH]1)Nc1ccc(F)cc1	0.2	98.4*	-0.2	-11.6	.	0.7
NC(=O)c1ncc(C(F)(F)F)cc1Oc1cccc(C(F)(F)F)c1	0.1	1.3	0.6	309.3*	.	-0.1
Cc1ccc(N=C2NC(=O)/C(=C\c3ccco3)S2)cc1	5.8	.	-1.7	34.6	.	3.7
C(=N\Nc1nc2ccccc2s1)/c1cccs1	-11.6	89.0*	-0.8	90.1	.	3.4
Cc1ccc(/C=C/C(=O)c2ccccc(=O)c2O)cc1C	4.1	95.7*	0.3	-22.6	22.0	4.7
COc1ccccc1C(=O)n1nc(-c2ccco2)nc1SC	4.7	98.1*	0.6	1.9	-1.2	.
Cc1sc(NC(=O)c2ccccc2F)c(CN2CCCCC2)c1C	-1.0	95.2*	-1.3	-19.1	.	-1.5
CCCC(=O)Nc1ccc2c(c1)C(=O)N(C)[C@H]1CC[C@H](CC(=O)Nc3ccccc3)O[C@H]1CO2	.	.	.	.	4.4	.
CCn1c2ccccc2c2cc(NC(=O)CSc3nnc(-c4ccccc4)n3Cc3ccco3)ccc21	.	.	.	.	.	4.6
Cc1ccc(-c2nc3cnccn3c2Nc2ccc3c(c2)OCO3)cc1	-2.7	.	-0.6	-17.0	-0.6	.
COCc1nnc(NC(=O)CC(c2ccccc2)c2ccccc2)s1	-2.3	-1.2	1.4	4.0	.	-5.5
Cc1ccc2c(c1)c1c(n2CC(O)Cn2ccnc2C)C(=O)CCC1 (centres undefined)	-1.2	-1.6	0.6	173.7	.	5.1
Cn1cnc2cc(NCc3ccccc3Cl)ccc21	-2.9	89.8*	1.0	8.4	1.2	2.3
O=C(CNC(=O)c1ccccc1)OCc1nnc(-c2ccc(Cl)cc2)o1	0.8	-1.0	-0.2	-3.2	7.4	-1.3
C[C@@H]1CN([C@@H](C)CO)C(=O)c2cc(NS(=O)(=O)c3cccs3)ccc2O[C@@H](C)CCCCO[C@H]1CN(C)Cc1ccccc1	.	.	.	.	-1.7	.
CCn1c(SCC(=O)c2ccccc2)nc2c(c1=O)SC(C)C2 (centres undefined)	0.1	99.0*	-20.6	-14.1	.	2.8
